The whole screen tested about 5,500 compounds, of which about 2,000 (36%) were called active. Another 18% or so got no clear call; they are omitted. The list shows a part of the results. Unmarked numbers belong to inactive results. No stated cut-off is given here; in the data, active means normalized growth mostly below about 0.91 (no sharp cut-off); inconclusive means no clear call, values can overlap the other calls; inactive means mostly above about 0.92.
Test: chemical genetic growth profiling, strain panel (AID 1159580);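 further: tested at 20 µM; growth read once vehicle control cultures reached saturation at 30 °C; 1 = growth at the plate median or of vehicle wells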
Settings: S. cerevisiae deletion strains, growth OD
[1] = locus YDR150W, strain NUM1, stronger effect = lower value
[2] = locus YHR030C, strain SLT2, stronger effect = lower value
[3] = locus YNL153C, strain GIM3, stronger effect = lower value
[4] = locus YNL322C, strain KRE1, stronger effect = lower value
[5] = locus YPL241C, strain CIN2, stronger effect = lower value

## CC12CCC3C4CCC(=O)C=C4CCC3C1CCC2=O (stereo not given)
Locus YAL013W, strain DEP1, stronger effect = lower value
  normalized growth: 1.01
Locus YBR229C, strain ROT2, stronger effect = lower value
  normalized growth: 1.01
Locus YDL101C, strain DUN1, stronger effect = lower value
  normalized growth: 1
[1]
  normalized growth: 0.995
Locus YEL061C, strain CIN8, stronger effect = lower value
  normalized growth: 1.01
Locus YGR078C, strain PAC10, stronger effect = lower value
  normalized growth: 1.01
Locus YGR229C, strain SMI1, stronger effect = lower value
  normalized growth: 1.01
[2]
  normalized growth: 0.898
Locus YHR087W, strain rtc3, stronger effect = lower value
  normalized growth: 1.03
Locus YJR043C, strain POL32, stronger effect = lower value
  normalized growth: 1.02
Locus YJR075W, strain HOC1, stronger effect = lower value
  normalized growth: 1.02
Locus YLR039C, strain RIC1, stronger effect = lower value
  normalized growth: 0.786 (active)
Locus YLR058C, strain SHM2 (second series), stronger effect = lower value
  normalized growth: 1.01
Locus YLR085C, strain ARP6, stronger effect = lower value
  normalized growth: 1.02
Locus YLR262C, strain YPT6, stronger effect = lower value
  normalized growth: 0.737 (active)
Locus YML094W, strain GIM5, stronger effect = lower value
  normalized growth: 0.994
Locus YMR219W, strain ESC1, stronger effect = lower value
  normalized growth: 1.01
Locus YMR263W, strain SAP30, stronger effect = lower value
  normalized growth: 0.999
Locus YMR307W, strain GAS1, stronger effect = lower value
  normalized growth: 0.989
[3]
  normalized growth: 0.991
Locus YNL298W, strain CLA4 (second series), stronger effect = lower value
  normalized growth: 1.01
[4]
  normalized growth: 1.02
Locus YNR030W, strain Alg12, stronger effect = lower value
  normalized growth: 0.998
Locus YOL006C, strain TOP1, stronger effect = lower value
  normalized growth: 0.971
Locus YPL055C, strain LGE1, stronger effect = lower value
  normalized growth: 1.02
[5]
  normalized growth: 1.01
Locus YPR135W, strain CTF4, stronger effect = lower value
  normalized growth: 0.897

## C#C[C@]1(OC(C)=O)CCC2C3CCC4=C/C(=N\O)CCC4C3CC[C@@]21CC (stereo not given in full)
Locus YAL021C, strain ccr4, stronger effect = lower value
  normalized growth: 0.823 (active)
Locus YAL026C, strain drs2, stronger effect = lower value
  normalized growth: 0.921
Locus YAL030W, strain snc1, stronger effect = lower value
  normalized growth: 0.582 (active)
Locus YBL061C, strain skt5, stronger effect = lower value
  normalized growth: 0.514 (active)
Locus YBR009C, strain hhf1, stronger effect = lower value
  normalized growth: 0.403 (active)
Locus YBR023C, strain chs3, stronger effect = lower value
  normalized growth: 0.612 (active)
Locus YBR171W, strain sec66, stronger effect = lower value
  normalized growth: 0.944
Locus YBR231C, strain swc5, stronger effect = lower value
  normalized growth: 0.333 (active)
Locus YBR279W, strain paf1, stronger effect = lower value
  normalized growth: 0.879 (active)
Locus YCL011C, strain gbp2, stronger effect = lower value
  normalized growth: 0.476 (active)
Locus YCL016C, strain dcc1, stronger effect = lower value
  normalized growth: 0.77 (active)
Locus YCL061C, strain MRC1, stronger effect = lower value
  normalized growth: 0.94
Locus YCL069W, strain vba3, stronger effect = lower value
  normalized growth: 0.984
Locus YCR088W, strain abp1, stronger effect = lower value
  normalized growth: 0.898 (active)
Locus YDL005C, strain med2, stronger effect = lower value
  normalized growth: 0.41 (active)
Locus YDL040C, strain nat1, stronger effect = lower value
  normalized growth: 0.726 (active)
Locus YDR001C, strain nth1, stronger effect = lower value
  normalized growth: 0.998
Locus YDR069C, strain doa4, stronger effect = lower value
  normalized growth: 0.367 (active)
Locus YDR137W, strain rgp1, stronger effect = lower value
  normalized growth: 0.242 (active)
Locus YDR159W, strain sac3, stronger effect = lower value
  normalized growth: 0.267 (active)
Locus YDR195W, strain ref2
  normalized growth: 0.269 (active)
Locus YDR297W, strain sur2, stronger effect = lower value
  normalized growth: 0.716 (active)
Locus YDR334W, strain swr1, stronger effect = lower value
  normalized growth: 1
Locus YDR335W, strain msn5, stronger effect = lower value
  normalized growth: 0.866 (active)
Locus YDR392W, strain spt3, stronger effect = lower value
  normalized growth: 0.193 (active)
Locus YEL003W, strain gim4, stronger effect = lower value
  normalized growth: 0.759 (active)
Locus YEL037C, strain rad23, stronger effect = lower value
  normalized growth: 0.993
Locus YEL061C, strain CIN8 (second series), stronger effect = lower value
  normalized growth: 0.996
Locus YER015W, strain faa2, stronger effect = lower value
  normalized growth: 0.918 (active)
Locus YER016W, strain bim1, stronger effect = lower value
  normalized growth: 0.599 (active)
Locus YER111C, strain swi4, stronger effect = lower value
  normalized growth: 1.01
Locus YER155C, strain BEM2 (second series), stronger effect = lower value
  normalized growth: 0.737 (active)
Locus YFR010W, strain ubp6, stronger effect = lower value
  normalized growth: 0.761 (active)
Locus YGL167C, strain pmr1, stronger effect = lower value
  normalized growth: 0.682 (active)
Locus YGL173C, strain kem1, stronger effect = lower value
  normalized growth: 0.817 (active)
Locus YGL227W, strain vid30, stronger effect = lower value
  normalized growth: 0.97
Locus YGL240W, strain doc1, stronger effect = lower value
  normalized growth: 0.782 (active)
Locus YGL253W, strain hxk2, stronger effect = lower value
  normalized growth: 0.71 (active)
Locus YHR013C, strain ard1, stronger effect = lower value
  normalized growth: 0.315 (active)
Locus YHR027C, strain rpn1, stronger effect = lower value
  normalized growth: 0.725 (active)
[2]
  normalized growth: 0.671 (active)
Locus YHR079C, strain IRE1, stronger effect = lower value
  normalized growth: 0.707 (active)
Locus YHR142W, strain chs7, stronger effect = lower value
  normalized growth: 0.776 (active)
Locus YJL092W, strain hpr5, stronger effect = lower value
  normalized growth: 0.941
Locus YJL095W, strain BCK1 (second series), stronger effect = lower value
  normalized growth: 0.503 (active)
Locus YJL095W, strain BCK1, stronger effect = lower value
  normalized growth: 0.605 (active)
Locus YJL115W, strain asf1, stronger effect = lower value
  normalized growth: 1.01
Locus YJL129C, strain trk1, stronger effect = lower value
  normalized growth: 0.56 (active)
Locus YJL154C, strain vps35, stronger effect = lower value
  normalized growth: 0.994
Locus YJL164C, strain tpk1, stronger effect = lower value
  normalized growth: 0.469 (active)
Locus YJL166W, strain qcr8, stronger effect = lower value
  normalized growth: 0.344 (active)
Locus YJL187C, strain SWE1, stronger effect = lower value
  normalized growth: 0.582 (active)
Locus YJR066W, strain TOR1, stronger effect = lower value
  normalized growth: 0.863
Locus YKL160W, strain elf1, stronger effect = lower value
  normalized growth: 0.495 (active)
Locus YKR026C, strain gcn3, stronger effect = lower value
  normalized growth: 0.99
Locus YKR091W, strain srl3, stronger effect = lower value
  normalized growth: 0.941
Locus YLL001W, strain dnm1, stronger effect = lower value
  normalized growth: 0.826 (active)
Locus YLL026W, stronger effect = lower value
  normalized growth: 0.461 (active)
Locus YLL041C, strain sdh2, stronger effect = lower value
  normalized growth: 0.775 (active)
Locus YLR027C, strain aat2, stronger effect = lower value
  normalized growth: 0.513 (active)
Locus YLR113W, strain HOG1, stronger effect = lower value
  normalized growth: 0.305 (active)
Locus YLR221C, strain rsa3, stronger effect = lower value
  normalized growth: 0.638 (active)
Locus YLR258W, strain gsy2, stronger effect = lower value
  normalized growth: 0.495 (active)
Locus YLR262C, strain YPT6 (second series), stronger effect = lower value
  normalized growth: 0.18 (active)
Locus YLR320W, strain mms22, stronger effect = lower value
  normalized growth: 0.558 (active)
Locus YLR342W, strain FKS1, stronger effect = lower value
  normalized growth: 0.518 (active)
Locus YLR357W, strain rsc2, stronger effect = lower value
  normalized growth: 0.937
Locus YLR370C, strain arc18, stronger effect = lower value
  normalized growth: 0.785 (active)
Locus YLR384C, strain iki3, stronger effect = lower value
  normalized growth: 1.01
Locus YML120C, strain ndi1, stronger effect = lower value
  normalized growth: 0.471 (active)
Locus YMR058W, strain fet3, stronger effect = lower value
  normalized growth: 0.89 (active)
Locus YMR125W, strain sto1, stronger effect = lower value
  normalized growth: 0.884 (active)
Locus YMR129W, stronger effect = lower value
  normalized growth: 0.986
Locus YMR205C, strain PFK2, stronger effect = lower value
  normalized growth: 0.358 (active)
Locus YMR231W, strain pep5, stronger effect = lower value
  normalized growth: 0.45 (active)
Locus YNL071W, strain lat1, stronger effect = lower value
  normalized growth: 0.476 (active)
Locus YNL183C, strain NPR1, stronger effect = lower value
  normalized growth: 0.84
Locus YNL209W, strain ssb2, stronger effect = lower value
  normalized growth: 0.846 (active)
Locus YNL248C, strain rpa49, stronger effect = lower value
  normalized growth: 0.996
Locus YNL322C, strain KRE1 (second series), stronger effect = lower value
  normalized growth: 1.01
Locus YNR049C, strain mso1, stronger effect = lower value
  normalized growth: 0.987
Locus YOR001W, strain rrp6, stronger effect = lower value
  normalized growth: 0.767 (active)
Locus YOR070C, strain gyp1, stronger effect = lower value
  normalized growth: 0.394 (active)
Locus YOR080W, strain dia2, stronger effect = lower value
  normalized growth: 0.917
Locus YOR083W, strain WHI5, stronger effect = lower value
  normalized growth: 0.619 (active)
Locus YOR106W, strain vam3, stronger effect = lower value
  normalized growth: 0.281 (active)
Locus YOR231W, strain MKK1, stronger effect = lower value
  normalized growth: 0.673 (active)
Locus YOR265W, strain rbl2, stronger effect = lower value
  normalized growth: 0.668 (active)
Locus YOR270C, strain vph1, stronger effect = lower value
  normalized growth: 0.512 (active)
Locus YOR290C, strain snf2, stronger effect = lower value
  normalized growth: 0.563 (active)
Locus YPL051W, strain arl3, stronger effect = lower value
  normalized growth: 0.456 (active)
Locus YPL078C, strain atp4, stronger effect = lower value
  normalized growth: 0.835 (active)
Locus YPL106C, strain sse1, stronger effect = lower value
  normalized growth: 0.824 (active)
Locus YPL240C, strain hsp82, stronger effect = lower value
  normalized growth: 0.604 (active)
Locus YPL256C, strain CLN2, stronger effect = lower value
  normalized growth: 0.752 (active)

## C[C@]12CCC(=O)C=C1CC[C@@H]1[C@@H]2C(=O)C[C@@]2(C)[C@H]1CC[C@]2(O)C(=O)CO
Locus YAL040C, strain CLN3, stronger effect = lower value
  normalized growth: 0.957
Locus YCL061C, strain MRC1 (second series), stronger effect = lower value
  normalized growth: 0.993
[1]
  normalized growth: 1
Locus YDR363W, strain ESC2, stronger effect = lower value
  normalized growth: 0.986
Locus YER002W, strain NOP16, stronger effect = lower value
  normalized growth: 0.966
Locus YNL128W, strain TEP1, stronger effect = lower value
  normalized growth: 0.978
[3]
  normalized growth: 0.979
Locus YNL175C, strain NOP13, stronger effect = lower value
  normalized growth: 0.982
Locus YNL197C, strain WHI3, stronger effect = lower value
  normalized growth: 0.942
Locus YNL224C, strain SQS1, stronger effect = lower value
  normalized growth: 0.983
[4]
  normalized growth: 0.988
Locus YOR083W, strain WHI5 (second series), stronger effect = lower value
  normalized growth: 0.94
[5]
  normalized growth: 0.995
